Screening data deposited in PubChem by several laboratories.
An excerpt weighted towards active compounds, which were near 7.2% of everything screened.
AHR activator = AHR activators, primary screen, cell-based, luminescence, luciferase reporter, human. Aryl hydrocarbon receptor (Homo sapiens), P35869. AHR-responsive luciferase reporter cells. activation, % at 5 µM. 320,000 compounds, 2.5% hits; in the data active means activation above about 47%
A1 inh = caspase 3/7 activation in MEF A1-2A-BIM cells, primary screen, A1 inhibitor project, cell-based, luminescence, HTS; caspase activation, % (no concentration beside the values); 330,000 compounds, 0.066% hits; Caspase-Glo 3/7 luminescence, 3 h; percent of clofoctol response, vehicle zero;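 active means over half of replicate activation scores above 10%, or exactly half above 10 with the replicate mean above 10; inconclusive means replicate mean below 10 yet half the replicates above 10; inactive means over half of replicates below 10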
VLA-4 inh = inhibition in human VLA-4 binding assay, primary screen, VLA-4 allosteric modulator project, MLPCN library, flow cytometry, VLA-4 expressing cells; Integrin alpha-4 (Homo sapiens), P13612; ligand binding flow cytometry; inhibition, % (about 7 µM as worked out from the volumes in the protocol); 330,000 compounds, 0.2% hits; AID 2557, 2010; in the data active means inhibition above about 50%
Mot1-301 SUMO = yeast Mot1-301 growth rescue at high temperature, primary screen, SUMOylation pathway inhibitor project, S. cerevisiae, ATP luminescence, 38.5C; 320,000 compounds, 1% hits; AID 2716, 2010; S. cerevisiae Mot1-301 growth rescue; percent above DMSO median, 100 means doubled; growth rescue, % at 18.8 µM;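 active means every valid replicate shows activation above 250% relative to neutral control wells; inactive means the rest, any valid replicate at or below 250%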
ALR H2O2 inh = inhibitors of human ALR sulfhydryl oxidase, primary screen, biochemical, H2O2 detection, HRP-luminol luminescence, single point; inhibition, % (test concentration not listed); 290,000 compounds, 3.8% hits; FAD-linked sulfhydryl oxidase ALR (Homo sapiens), P55789; purified ALR, DTT oxidation;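 active means mean replicate inhibition above about 79%, with every replicate also reaching it, limit read from the data; inconclusive means only one of the two criteria met; inactive means mean below limit and not every replicate reaching it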
Target sequence (P55789 whole entry, looked up): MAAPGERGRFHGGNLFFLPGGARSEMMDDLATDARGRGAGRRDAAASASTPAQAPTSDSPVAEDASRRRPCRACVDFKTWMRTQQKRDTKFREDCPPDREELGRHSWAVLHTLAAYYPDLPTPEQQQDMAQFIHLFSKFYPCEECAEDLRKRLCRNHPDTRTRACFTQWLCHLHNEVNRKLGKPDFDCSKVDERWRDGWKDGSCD
Efflux pump mplx = inhibitors of Candida efflux pumps in yeast, primary screen, S. cerevisiae, Nile Red, multiplex; 330,000 compounds, 0.44% hits; inhibition, % at 10 µM; S. cerevisiae Candida pump triplex;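 active means plate passing quality check with inhibition over a set limit, or well fluorescence over plate mean plus 4 SD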;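 further: Nile Red retained in pooled yeast measured as flow cytometry median fluorescence; higher means more Nile Red kept so more efflux inhibition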
Numbers stand for hits; 0 = inactive; ? = inconclusive; - = not tested or not shown.

SMILES	AHR activator	A1 inh	VLA-4 inh	Mot1-301 SUMO	ALR H2O2 inh	Efflux pump mplx
O=C1[C@@H]2Cc3c([nH]c4ccccc34)C(c3ccc(Cl)cc3)N2C(=O)CN1CCO (stereo partly drawn)	0	0	0	0	99.0	0
O=C(NC1CCCCC1)c1ccc(-c2cccc([N+](=O)[O-])c2)o1	0	0	0	0	94	0
COc1ccc(CNC(=O)c2ccc3c(=O)n(CCCN4CCCC4=O)c(=S)[nH]c3c2)cc1	0	0	0	0	-	0
CCOC(=O)c1ccc2[nH]c3ccccc3c2c1	0	0	0	0	0	0
CC(Nc1n[nH]c(=O)[nH]c1=O)C(=O)N/N=C/c1ccccc1 (stereo not drawn)	0	0	0	0	0	0
Cc1oc(C(N)=O)nc1-c1ccccc1	0	0	0	0	0	0
Cc1nn(C)cc1CN(C)S(=O)(=O)c1cccc([N+](=O)[O-])c1	0	0	0	550	-	0
COC(=O)c1ccccc1S(=O)(=O)N1CCC(C(=O)OC(C)C(=O)NC(N)=O)CC1 (stereo not drawn)	0	0	0	0	0	0
O=c1[nH]c2ccccc2nc1-c1ccc(Cl)cc1	76	0	0	0	0	0
CN(c1ccccc1)S(=O)(=O)c1cccc(C(=O)NCCc2ccc(O)c(O)c2)c1	0	0	0	0	93	0
O=C(O)C1OC(Oc2c(-c3ccc(O)c(O)c3)oc3cc(O)cc(O)c3c2=O)C(O)C(O)C1O (stereo not drawn)	0	0	0	0	99	0
CCN(CC)S(=O)(=O)c1cc(NC(=O)CSc2nnc(-c3cccs3)o2)ccc1C	0	0	0	0	0	0
CNC(=O)NC(=O)COC(=O)/C=C/c1cccc(Br)c1	0	0	0	-	0	0
Cc1cc(C)c2cc(C(=O)N3CCc4ccccc4C3)[nH]c2c1	54.8	0	0	0	0	0
Cc1csc(NC(=O)CSc2ncnc3c2cnn3-c2ccccc2Cl)n1	0	0	0	-	99.1	0
CCC(c1nnnn1CC1CCCO1)N(CCCO)Cc1cc2cccc(C)c2[nH]c1=O (stereo not drawn)	0	0	0	0	0	0
O=C1NC(=O)C(c2ccccc2[N+](=O)[O-])=C1Nc1ccc(O)c(Cl)c1	0	0	0	0	99.0	0
COc1ccc(-n2nnc3c(SC(C(C)=O)C(=O)N(C)C)ncnc32)cc1 (stereo not drawn)	66	0	0	0	0	0
COc1cc(-c2nc(-c3ccccc3)c(-c3cccs3)[nH]2)cc(OC)c1OC	70	0	0	0	0	0
CC(C)(C)NS(=O)(=O)c1ccc(NC(=S)NC(=O)C2CCC2)cc1	0	0	0	0	0	0
O=C(Nc1cccc(O)c1)c1cnn2cccnc12	50	0	0	0	0	0
O=C(NCc1cccc(C(F)(F)F)c1)C1CCCN(c2cnccn2)C1 (stereo not drawn)	52	0	0	0	0	0
Cc1sc(NC(=O)C(C)C)c(C(=O)Nc2ccccc2)c1C	0	0	0	0	0	0
Cc1nc(N=Nc2ccc(O)cc2)n[nH]1	0	0	0	0	94	0
COc1ccc(NC(=O)CSc2nnc(-c3ccccc3C)n2N)cc1OC	0	0	0	0	0	0
SMILES	AHR activator	A1 inh	VLA-4 inh	Mot1-301 SUMO	ALR H2O2 inh	Efflux pump mplx
Cn1nnnc1SCc1csc(C2C(C#N)=C(N)OC3=C2C(=O)CCC3)c1 (stereo not drawn)	0	0	0	0	0	0
CCOC(=O)Nc1cccc2ccccc12	0	0	0	0	0	0
CC(=O)N1c2c(cc(Br)cc2S(=O)(=O)N2CCN(c3ccccc3F)CC2)CC1C (stereo not drawn)	0	0	0	0	0	0
COc1cc(/C=N/N2CCCCC2)cc(OC)c1O	0	0	0	0	99	0
COc1cccc(-c2nc(CS(=O)(=O)CC(=O)NCCCN3CCOCC3)c(C)o2)c1	0	0	0	0	98.6	0
C=CCNC(=S)N/N=C/c1ccc(-c2ccc(Cl)cc2Cl)o1	61.2	0	0	0	0	0
CS(=O)(=O)c1ccc(C(=O)NCCN2C(=O)S/C(=C\c3cccnc3)C2=O)cc1[N+](=O)[O-]	0	0	0	0	100	0
CCOC(=O)C1=C(C)NC(=O)C(C#N)C1c1ccco1 (stereo not drawn)	0	0	0	0	0	0
CN(C)c1ccc(CN(C(=O)c2cccs2)C2CCS(=O)(=O)C2)cc1 (stereo not drawn)	0	0	0	0	93.1	0
O=C(COC(=O)c1ccc(Br)o1)NCc1ccccc1Cl	0	0	0	0	0	0
CC(C)c1ccc(NC2CCCN(C(=O)CCN3CCOCC3)C2)cc1 (stereo not drawn)	0	0	0	0	0	0
CC(NC(=O)c1ccccc1NC(=O)CN1CCc2ccccc2C1)c1ccccc1 (stereo not drawn)	0	0	0	0	0	0
C/C(=N/NS(=O)(=O)c1ccccc1)c1ccc(Cl)cc1	53	0	0	0	0	0
CC(C)Oc1ccc(C(=O)Nc2cccc3cccnc23)cc1	0	0	0	0	0	0
COc1cc(C(=O)n2nc(C)cc2C)ccc1O	0	0	0	0	95	0
O=S1(=O)N=C(Nc2nc3c(s2)CCCC3)c2ccccc21	57	0	0	0	0	0
Cc1ccc(Cl)cc1N1CCN(C(=O)C(C)n2ncn3cccc3c2=O)CC1 (stereo not drawn)	0	0	0	0	0	0
COc1cc(-c2noc(-c3cccs3)n2)cc(OC)c1OC	48	0	0	0	0	0
CC(Nc1nc2ccccc2n2cnnc12)c1ccccc1 (stereo not drawn)	0	0	0	0	0	0
CC(=O)Nc1c(O)nc(SCC(=O)N2CCCCC2)[nH]c1=O	0	0	0	0	-	0
CC(=O)Nc1cccc(NC(=O)CSc2nccn2Cc2ccco2)c1	0	0	0	0	99	0
CC1CCC(C#N)(N(C)C(=O)CSc2nnc(C3CC3)n2C2CC2)CC1 (stereo not drawn)	0	0	0	0	-	0
Cc1ncc(CSc2nc3ccccc3[nH]2)c(N)n1	0	0	0	0	87.7	0
CCc1ccccc1-n1c(SCC(=O)c2c(N)n(C3CC3)c(=O)[nH]c2=O)nnc1N1CCOCC1	0	0	0	0	0	0
O=C(COc1cccc2ccccc12)N/N=C/c1ccncc1	0	0	0	0	0	0
COc1ccc(-c2cc(=O)c3cc(OC)c(OC)cc3[nH]2)cc1	62	0	0	0	0	0
CC(=O)Nc1cccc2c1C(=O)N(c1ccccc1OC(C)=O)C2=O	0	0	0	0	-	0
Cc1cccnc1NC(=S)Nc1ccc(Cl)c(Cl)c1	0	0	0	0	0	0
NS(=O)(=O)c1ccc(Sc2nc3ccccc3s2)c([N+](=O)[O-])c1	0	0	0	0	98	0
